# In publication PMC4336329 (PLoS ONE, 2015):
# The campaign covered roughly 310,000 compounds. About 14,000 (4.5%) showed an effect of 50% or more. The effect is printed as a negative number. The sample holds strong results, similar compounds and a random draw of the others, so the mix is not that of the screen.
# Target: human ether-à-go-go-related gene (hERG) potassium channel (human, UniProt Q12809)
# Test: primary screen, population patch clamp on CHO cells stably expressing hERG; higher = less effect of the substance
# 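Note: peak tail current of the secondary pulse compared with the same well before compound.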
# Chain of human ether-à-go-go-related gene (hERG) potassium channel (Q12809 whole entry, looked up): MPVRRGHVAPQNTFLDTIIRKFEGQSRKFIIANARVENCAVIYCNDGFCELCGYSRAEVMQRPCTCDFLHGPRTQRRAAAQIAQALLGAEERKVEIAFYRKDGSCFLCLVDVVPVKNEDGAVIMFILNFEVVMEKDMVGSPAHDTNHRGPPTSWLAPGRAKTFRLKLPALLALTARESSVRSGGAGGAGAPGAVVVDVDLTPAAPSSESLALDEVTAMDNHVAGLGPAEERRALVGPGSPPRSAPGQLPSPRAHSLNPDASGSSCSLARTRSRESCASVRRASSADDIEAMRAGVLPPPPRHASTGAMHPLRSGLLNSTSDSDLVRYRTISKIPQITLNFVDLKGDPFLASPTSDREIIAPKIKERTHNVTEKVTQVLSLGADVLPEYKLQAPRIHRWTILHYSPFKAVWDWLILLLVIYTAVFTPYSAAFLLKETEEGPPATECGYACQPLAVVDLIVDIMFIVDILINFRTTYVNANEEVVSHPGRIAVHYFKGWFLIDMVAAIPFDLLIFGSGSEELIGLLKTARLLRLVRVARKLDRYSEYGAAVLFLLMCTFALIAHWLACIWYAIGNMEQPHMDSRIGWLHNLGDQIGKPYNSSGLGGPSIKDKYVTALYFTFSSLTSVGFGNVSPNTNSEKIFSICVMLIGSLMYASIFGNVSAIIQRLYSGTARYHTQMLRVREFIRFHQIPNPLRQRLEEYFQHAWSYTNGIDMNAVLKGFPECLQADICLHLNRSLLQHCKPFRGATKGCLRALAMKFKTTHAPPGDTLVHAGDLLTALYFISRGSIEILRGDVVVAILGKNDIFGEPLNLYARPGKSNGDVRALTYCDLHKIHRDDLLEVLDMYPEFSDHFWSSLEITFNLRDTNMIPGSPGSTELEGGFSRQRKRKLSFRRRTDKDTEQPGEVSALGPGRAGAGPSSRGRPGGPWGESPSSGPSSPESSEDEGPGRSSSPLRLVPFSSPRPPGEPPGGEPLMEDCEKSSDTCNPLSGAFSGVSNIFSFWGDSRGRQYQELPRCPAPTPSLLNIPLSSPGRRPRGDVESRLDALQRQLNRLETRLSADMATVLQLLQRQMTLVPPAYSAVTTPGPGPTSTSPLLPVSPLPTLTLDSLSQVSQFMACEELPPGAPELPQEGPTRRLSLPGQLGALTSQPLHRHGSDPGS
row,Structure (SMILES),"hERG current change (%, negative = inhibition) at 10uM [%]"
1,COc1ccccc1CC(=O)N1CCN(c2ccc([N+](=O)[O-])cc2)CC1,-52
2,CN(Cc1nccs1)C(=O)C1CCC(=O)N(Cc2ccccc2F)C1 (stereo not shown),-16.1
3,CN(C)S(=O)(=O)c1ccc(NC(=O)CCNC(=O)c2ccc([N+](=O)[O-])cc2)cc1,-12.7
4,Cc1cccc(CNc2ncc(-c3cccc([N+](=O)[O-])c3)n2C)c1.O=C(O)C(=O)O,-71.1
5,COc1ccc(NC(=O)Nc2ccccc2SC)cc1OC,6.08
6,CCn1cc(S(=O)(=O)Nc2cc(C)ccc2F)cn1,3.63
7,COc1ccc(C2C(C(=O)N3CCN(c4ccccn4)CC3)CCC(=O)N2c2cc(OC)c(OC)c(OC)c2)cc1 (stereo not shown),9.77
8,O=C1C2CCCN2C(=O)N1CCCCN1CCN(CCO)CC1 (stereo not shown),-14.9
9,Cc1cccc(NS(=O)(=O)c2cccc(C(=O)N3CCCC3)c2)c1,4.7
10,COc1ccc(-n2c(SCC(=O)N3CCN(c4ccccc4)CC3)nc3c(c2=O)SCC3)cc1,-70
11,COCCNC(=O)c1cccc(OC2CCN(Cc3ccc(C(C)C)cc3)CC2)c1,-70.7
12,O=C1CC2(CCN(C(=O)c3cccc(F)c3)CC2)Oc2ccccc21,-75.1
13,N#CCCn1cc(C(=O)Nc2ccc(C(=O)O)cc2)c(-c2cccs2)n1,21
14,COCCCNC(=O)Cn1cc(C(C)=O)c2ccccc21,17.7
15,CC(=O)C(Sc1nnnn1-c1ccc(O)cc1)c1ccccc1 (stereo not shown),-14.3
16,COc1ccc(CSc2nc3ccccc3c(=O)[nH]2)cc1F,36.6
17,Cc1ccc(-c2cc(C(=O)Nc3cc(C)on3)c3ccccc3n2)cc1,4.13
18,O=S(=O)(Nc1ccccn1)c1ccc(Br)cc1,-2.97
19,Cc1nccc2c1[nH]c1ccccc12,2.16
20,Cc1[nH]c2ccccc2c1C(=O)NS(=O)(=O)Nc1ccccc1,9.15
21,Cc1cc(C)cc(NC(=O)CSc2nnc(-c3ccccc3)n2N)c1,6.38
22,CC(C)Cc1nnc(NC(=O)CCC(=O)N2CCN(c3ccc(F)cc3)CC2)s1,1.08
23,Cn1nnnc1SCC(=O)Nc1ccc(S(=O)(=O)N2CCOCC2)cc1,3.21
24,Cc1ccc2cc3cc(C(=O)NCCN4CCOCC4)oc3nc2c1,-14.5
25,CSc1ncccc1C(=O)OCC(=O)Nc1ccc2c(c1)CCC2,9.67
